About 83,000 compounds went through this panel and 20% of them were active in at least one assay; those are over-represented in the sample as a whole.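 Compound tested at a single concentration for 48 hours in 96-well plates; a percent growth value below 10 was scored as active.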 The source made the active and inactive calls.
Tests used:
Assay in all cases: NCI-60 one-dose screen, 48 h (100 = growth as untreated, 0 = no growth, -100 = all killed)
Conditions in all cases: 10 µM unless noted
NCI-H23 lung = tested on: NCI-H23 lung
NCI-H226 lung = tested on: NCI-H226 lung
NCI-H322M lung = tested on: NCI-H322M lung
HOP-62 NSCLC = tested on: HOP-62 NSCLC
NCI-H460 lung = tested on: NCI-H460 lung
HOP-92 NSCLC = tested on: HOP-92 NSCLC
NCI-H522 lung = tested on: NCI-H522 lung
A549/ATCC NSCLC = tested on: A549/ATCC NSCLC
786-0 renal = tested on: 786-0 renal
COLO 205 colon = tested on: COLO 205 colon
DU-145 prostate = tested on: DU-145 prostate
K-562 leukemia = tested on: K-562 leukemia
MALME-3M melanoma = tested on: MALME-3M melanoma
MDA-MB-231 breast = tested on: MDA-MB-231 breast
RXF 393 renal = tested on: RXF 393 renal
SF-268 CNS = tested on: SF-268 CNS
SF-295 CNS = tested on: SF-295 CNS
SF-539 CNS = tested on: SF-539 CNS
UACC-257 melanoma = tested on: UACC-257 melanoma
M14 melanoma = tested on: M14 melanoma

Measured: growth

N#Cc1nc(-c2ccccc2)oc1S(=O)(=O)N1CCOCC1
active: NCI-H522 lung -55.5% | COLO 205 colon 0.0605% | K-562 leukemia 5.21%
inactive: NCI-H23 lung 89.9% | NCI-H226 lung 102% | NCI-H322M lung 100% | HOP-62 NSCLC 97.9% | NCI-H460 lung 109% | HOP-92 NSCLC 108% | A549/ATCC NSCLC 94.5% | 786-0 renal 88% | DU-145 prostate 103% | MALME-3M melanoma 39.6% | MDA-MB-231 breast 98.3% | RXF 393 renal 91% | SF-268 CNS 108% | SF-295 CNS 98.5% | SF-539 CNS 101% | UACC-257 melanoma 92.8% | M14 melanoma 61.7%

CN1C(=O)/C(=C/c2cn(-c3ccccc3)nc2-c2ccccc2)SC1=S
inactive: NCI-H23 lung 95.4% | NCI-H226 lung 98.3% | NCI-H322M lung 107% | HOP-62 NSCLC 97.9% | NCI-H460 lung 101% | HOP-92 NSCLC 51.4% | NCI-H522 lung 90.2% | A549/ATCC NSCLC 102% | 786-0 renal 107% | COLO 205 colon 124% | DU-145 prostate 105% | K-562 leukemia 92.6% | MALME-3M melanoma 114% | MDA-MB-231 breast 92.8% | RXF 393 renal 110% | SF-268 CNS 104% | SF-295 CNS 89.6% | SF-539 CNS 99.5% | UACC-257 melanoma 106% | M14 melanoma 103%

CN1C(=O)N(C)C2Nn3c(s/c(=C\c4ccc(C(F)(F)F)cc4)c3=O)=NC21 (stereo not given)
inactive: NCI-H23 lung 99.4% | NCI-H226 lung 96.3% | NCI-H322M lung 101% | HOP-62 NSCLC 115% | NCI-H460 lung 107% | HOP-92 NSCLC 110% | NCI-H522 lung 93.4% | A549/ATCC NSCLC 104% | 786-0 renal 105% | COLO 205 colon 118% | DU-145 prostate 109% | K-562 leukemia 93.3% | MALME-3M melanoma 107% | MDA-MB-231 breast 91.7% | RXF 393 renal 95.7% | SF-268 CNS 96.9% | SF-295 CNS 101% | SF-539 CNS 97.3% | UACC-257 melanoma 111% | M14 melanoma 110%

COc1ccc2[nH]cc(-c3nc(-c4c[nH]c5ccncc45)cs3)c2c1
active: NCI-H460 lung -20.7% | NCI-H522 lung -18.8% | 786-0 renal -86% | COLO 205 colon -62.8% | K-562 leukemia -37.9% | MALME-3M melanoma -77.5% | MDA-MB-231 breast -35% | RXF 393 renal -0.983% | SF-295 CNS -57.1% | SF-539 CNS -83.4% | M14 melanoma -74%
inactive: NCI-H23 lung 76.6% | NCI-H226 lung 93.3% | NCI-H322M lung 67.6% | HOP-62 NSCLC 27.6% | HOP-92 NSCLC 62.5% | A549/ATCC NSCLC 24% | DU-145 prostate 32.9% | SF-268 CNS 65.3% | UACC-257 melanoma 82%

CN1CCN(C(=O)c2ccc(NC(=O)Nc3ccc(-c4nc(N5CCOCC5)c5cccn5n4)cc3)cc2)CC1
active: NCI-H226 lung -6.51% | NCI-H322M lung -12% | HOP-62 NSCLC -13.5% | NCI-H460 lung 7.17% | HOP-92 NSCLC -28.6% | A549/ATCC NSCLC 1.15% | 786-0 renal -20.1% | COLO 205 colon -11.4% | DU-145 prostate 7.11% | MALME-3M melanoma -37% | MDA-MB-231 breast 2.25% | RXF 393 renal -39.5% | SF-268 CNS 4.85% | SF-295 CNS -43.6% | SF-539 CNS -40.1% | UACC-257 melanoma -21.3% | M14 melanoma -22%
inactive: NCI-H23 lung 15.4% | NCI-H522 lung 12.4% | K-562 leukemia 15.3%

O=C(CI)NC1Oc2ccccc2-c2oc(=O)c(-c3ccccc3)cc21 (stereo not given)
inactive: NCI-H322M lung 105% | A549/ATCC NSCLC 94.7% | SF-295 CNS 87.4% | UACC-257 melanoma 77.3%
active: NCI-H23 lung -55.7% | NCI-H226 lung -43.3% | HOP-62 NSCLC -3.99% | NCI-H460 lung 0.996% | HOP-92 NSCLC -72.4% | NCI-H522 lung -75.6% | 786-0 renal -79.3% | COLO 205 colon -53.5% | DU-145 prostate -93.8% | K-562 leukemia -13% | MALME-3M melanoma -77.1% | MDA-MB-231 breast -68.8% | RXF 393 renal -89.4% | SF-268 CNS -72.2% | SF-539 CNS -89.5% | M14 melanoma -39.8%

CC(C)NC1CCC(Nc2ccnc3cc(Cl)ccc23)CC1 (stereo not given)
inactive: NCI-H23 lung 101% | NCI-H226 lung 83.6% | NCI-H322M lung 88.2% | HOP-62 NSCLC 78.1% | NCI-H460 lung 101% | HOP-92 NSCLC 46.8% | NCI-H522 lung 78.5% | A549/ATCC NSCLC 91.1% | 786-0 renal 90.4% | COLO 205 colon 69.3% | DU-145 prostate 111% | K-562 leukemia 56.3% | MALME-3M melanoma 85.4% | MDA-MB-231 breast 76.5% | RXF 393 renal 49.2% | SF-268 CNS 99.6% | SF-295 CNS 96.6% | SF-539 CNS 97.5% | UACC-257 melanoma 88.6% | M14 melanoma 93.2%

CCOC(=O)c1c(C)c2c(n1C)CSc1cc(C(=O)c3ccccc3)c(=O)[nH]c1-2
inactive: NCI-H23 lung 81.7% [100 µM] | NCI-H226 lung 98.3% [100 µM] | NCI-H322M lung 90.5% [100 µM] | HOP-62 NSCLC 103% [100 µM] | NCI-H460 lung 79.6% [100 µM] | HOP-92 NSCLC 84.4% [100 µM] | NCI-H522 lung 97.5% [100 µM] | A549/ATCC NSCLC 78.9% [100 µM] | 786-0 renal 106% [100 µM] | COLO 205 colon 117% [100 µM] | DU-145 prostate 100% [100 µM] | K-562 leukemia 102% [100 µM] | MALME-3M melanoma 90.8% [100 µM] | MDA-MB-231 breast 87.1% [100 µM] | RXF 393 renal 134% [100 µM] | SF-268 CNS 90.8% [100 µM] | SF-295 CNS 103% [100 µM] | SF-539 CNS 94.7% [100 µM] | UACC-257 melanoma 120% [100 µM] | M14 melanoma 108% [100 µM]

From PubChem BioAssay (NCI)
